Test systems include RPMI-8226 leukemia; OVCAR-8 ovarian; OVCAR-5 ovarian; OVCAR-4 ovarian; SK-OV-3 ovarian; IGROV1 ovarian; OVCAR-3 ovarian; HS 578T breast; NCI/ADR-RES ovarian; T-47D breast; BT-549 breast; MDA-MB-435 melanoma; SW-620 colon; MCF7 breast; HCT-116 colon; HCC-2998 colon; KM12 colon.
Common to all, as to experiment: NCI-60 one-dose screen, 48 h (100 = growth as untreated, 0 = no growth, -100 = all killed)
Common to all, as to details: 10 µM unless noted

The panel holds about 83,000 compounds, 20% with a hit somewhere; the sample as a whole holds those more often.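 Cell lines were cultured in 96-well plates, exposed to a single compound concentration, and assessed for percent growth 48 hours later.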 Values without a mark were called inactive. The source made the active and inactive calls. How the source made its calls: active means growth percent below 10; inactive means the rest.

On to `O=C1Nc2ccccc2/C1=C\c1c(-c2ccc(F)cc2)nc2ccccn12`, for which the growth in the assay on RPMI-8226 leukemia is 94.8%; in the assay with OVCAR-8 ovarian, 86.8%; in the assay with OVCAR-5 ovarian, 77.5%; in the assay with OVCAR-4 ovarian it was 83.9%; in the assay with SK-OV-3 ovarian it was 62.7%; with IGROV1 ovarian, 57.1%. The growth was 62.1% with OVCAR-3 ovarian; 91.5% in the assay with HS 578T breast; 35.4% in the assay with NCI/ADR-RES ovarian; 60.6% with T-47D breast; 69.6% with BT-549 breast; -21.1% (active) with MDA-MB-435 melanoma. Further, the growth in the assay with SW-620 colon was 64.5%; in the assay with MCF7 breast it was 62.8%; with HCT-116 colon, 64.2%; in the assay on HCC-2998 colon, 130%; in the assay with KM12 colon, 46.3%.
`Cc1nc2sccn2c1-c1cn2ccsc2n1`: the growth with RPMI-8226 leukemia was 65%; in the assay on OVCAR-8 ovarian, 96%; with OVCAR-5 ovarian, 87.7%; with OVCAR-4 ovarian, 70.8%; in the assay on SK-OV-3 ovarian, 94.9%; with IGROV1 ovarian it was 14.3%. In addition, the growth was 85.8% with OVCAR-3 ovarian; 87% with HS 578T breast; 98% with NCI/ADR-RES ovarian; -4.14% (active) in the assay with T-47D breast; 80.2% in the assay on BT-549 breast; 95.9% with MDA-MB-435 melanoma. In addition, the growth is 96.9% in the assay on SW-620 colon; -39.1% (active) in the assay with MCF7 breast; 88.3% in the assay with HCT-116 colon; 50.2% in the assay on HCC-2998 colon; 64.1% with KM12 colon.
Turning to `O=C1Nc2ccccc2/C1=C\c1c(-c2ccccc2)nc2ccccn12`, the growth in the assay with RPMI-8226 leukemia is 66%; in the assay on OVCAR-8 ovarian, 68.9%; in the assay with OVCAR-5 ovarian, 68.2%; in the assay on OVCAR-4 ovarian it was 78.8%; in the assay on SK-OV-3 ovarian, 30.5%; in the assay with IGROV1 ovarian, 46.3%. The growth was 11.9% with OVCAR-3 ovarian; 69.5% in the assay with HS 578T breast; -11.1% (active) in the assay on NCI/ADR-RES ovarian; 38.1% in the assay on T-47D breast; 45.3% with BT-549 breast; -42% (active) in the assay on MDA-MB-435 melanoma. Moreover, the growth in the assay on SW-620 colon is 21.2%; in the assay with MCF7 breast, 19.6%; in the assay with HCT-116 colon it was 20.6%; with HCC-2998 colon, 107%; in the assay on KM12 colon, 23.3%.
With `COc1cc2cc(Oc3cccc(NC(=O)Nc4cc(C(F)(F)F)cc(C(F)(F)F)c4)c3)c(C)nc2cc1OC`, the growth in the assay with RPMI-8226 leukemia is 1.15% (active); in the assay with OVCAR-8 ovarian, 14.2%; in the assay with OVCAR-5 ovarian, 14.6%; in the assay with OVCAR-4 ovarian, 27.9%; with SK-OV-3 ovarian it was -1.05% (active); in the assay with IGROV1 ovarian, 19.8%. For the same compound, the growth in the assay with OVCAR-3 ovarian was 1.71% (active); in the assay on HS 578T breast it was -10.7% (active); in the assay on NCI/ADR-RES ovarian, 7.03% (active); with T-47D breast, 7.52% (active); with BT-549 breast it was 1.44% (active); in the assay with MDA-MB-435 melanoma, -2.55% (active). The growth with SW-620 colon is 15.9%; in the assay on MCF7 breast, 0.59% (active); in the assay on HCT-116 colon, 3.73% (active); with HCC-2998 colon, 21.3%; with KM12 colon it was 5.61% (active).
Consider `CCCCCCCC(=O)OCC/C=C/C1OC1C1OC(=O)/C=C\C=C\C(=O)N(C(C)=O)C(=O)/C=C(/C)CCC2OC2C1OC(=O)NC(C)=O` (configuration not stated), for which the growth with RPMI-8226 leukemia was 45.2%; in the assay with OVCAR-8 ovarian, 85.1%; with OVCAR-5 ovarian it was 79.5%; in the assay on OVCAR-4 ovarian it was 97.2%; in the assay with SK-OV-3 ovarian, 96%; in the assay with IGROV1 ovarian, 62.7%. Besides, the growth was 61.2% with OVCAR-3 ovarian; 87.5% in the assay with HS 578T breast; 78.1% with NCI/ADR-RES ovarian; 10.8% with T-47D breast; 92.5% in the assay on BT-549 breast; 79% with MDA-MB-435 melanoma. The growth is 20.4% in the assay with MCF7 breast, 3.69% (active) with HCT-116 colon, 72.1% in the assay with HCC-2998 colon and 44.1% with KM12 colon.
In the case of `CC(C)c1ccc(Nc2ccc3c(OCCCN4CCN(C)CC4)cccc3n2)cc1`, the growth is 2.88% (active) with RPMI-8226 leukemia; 88.7% in the assay on OVCAR-8 ovarian; 81.2% in the assay with OVCAR-5 ovarian; 74.2% with OVCAR-4 ovarian; 99.9% with SK-OV-3 ovarian; 83.1% in the assay with IGROV1 ovarian. Further, the growth was 79.4% in the assay on OVCAR-3 ovarian; 77% in the assay on HS 578T breast; 82% in the assay with NCI/ADR-RES ovarian; 68.9% in the assay with T-47D breast; 79.6% with BT-549 breast; 22.6% with MDA-MB-435 melanoma. Further, the growth in the assay with MCF7 breast is 18.2%; in the assay on HCT-116 colon it was 18.6%; in the assay with HCC-2998 colon, 64.7%; in the assay with KM12 colon it was 39.3%.
For `COc1cc(/C=C\c2cc(/C=C\c3ccc(O)c(OC)c3)n(C(=O)COc3ccccc3)n2)ccc1O`, the growth is -3.54% (active) in the assay on RPMI-8226 leukemia; 3.26% (active) in the assay on OVCAR-8 ovarian; 22.1% with OVCAR-5 ovarian; 25.6% in the assay with OVCAR-4 ovarian; -28.6% (active) in the assay with SK-OV-3 ovarian; 8.43% (active) in the assay on IGROV1 ovarian. Moreover, the growth is -4.46% (active) with OVCAR-3 ovarian; 22.5% with HS 578T breast; 20.4% in the assay on NCI/ADR-RES ovarian; 12.4% in the assay with T-47D breast; -3.68% (active) in the assay on BT-549 breast; 7.35% (active) in the assay on SW-620 colon. Further, the growth was 1.3% (active) in the assay with MCF7 breast, 3.68% (active) in the assay on HCT-116 colon, 34.8% in the assay with HCC-2998 colon and 8.96% (active) in the assay on KM12 colon.
With `COc1ccc(NC(N)=NCCCOc2ccc(F)cc2)cc1`, the growth is 86% in the assay on RPMI-8226 leukemia; 94.1% in the assay with OVCAR-8 ovarian; 92.1% with OVCAR-5 ovarian; 70.1% with OVCAR-4 ovarian; 79.1% in the assay on SK-OV-3 ovarian; 67.7% in the assay with IGROV1 ovarian. Further, the growth is 99.9% in the assay with OVCAR-3 ovarian; 113% with HS 578T breast; 99% in the assay with NCI/ADR-RES ovarian; 23.2% with T-47D breast; 80.4% in the assay with MDA-MB-435 melanoma; 88.6% in the assay with SW-620 colon. For the same compound, the growth in the assay with MCF7 breast is 10.7%; in the assay on HCT-116 colon, 54%; in the assay with HCC-2998 colon it was 76.3%; with KM12 colon, 84.4%.

Values taken from PubChem BioAssay (NCI).
